H9c2 protect = protects H9c2 cardiomyocytes from peroxide injury; 360,000 compounds, 0.63% hits; protection from H2O2 cell death, % at 20 µM; H2O2 injury protection, ATPLite, 2 h; AID 588492;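 active = compounds giving at least 50% protection of heart cells from peroxide-induced death in the single-dose screen, raw or plate-pattern-corrected value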;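 also: 0% = DMSO wells with peroxide and 100% = DMSO wells without peroxide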
TAG inh = triacylglycerol accumulation inhibition. H9c2 cells, Nile Red lipid (TAG) fluorescence; cells loaded with 200 µM oleic acid. inhibition, % at 12.5 µM. 230,000 compounds, 0.66% hits;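 active = pattern-corrected inhibition of lipid staining of at least 50% with the nuclear-stain viability signal not falling by more than 50%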;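 also: 0% = DMSO wells and 100% = triacsin C control wells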
Gli-Sufu block = antagonists of Gli-Sufu signaling; 340,000 compounds, 0.74% hits; inhibition, % at 5 µM; Sufu-KO-LIGHT fibroblasts, Gli luciferase reporter luminescence;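 active = inhibition above about 55%, limit read from the data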;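 also: 0% = DMSO-treated cells and 100% = wells with medium but no cells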
COUP-TFII inh = blocks human COUP-TFII nuclear receptor | inhibition, % at 8.6 µM | 370,000 compounds, 0.7% hits | HEK293T NGFI-A luciferase reporter, luminescence | P24468;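 active = inhibition above a per-plate cutoff, mean inhibition of test wells between control levels plus 3 SD, cut at about 38% in these data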;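 also: cells cotransfected with COUP-TFII expression vector driving the NGFI-A reporter; 0% = median of COUP-TF2 test wells and 100% = reporter-only cells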
Target sequence (P24468 whole entry, looked up): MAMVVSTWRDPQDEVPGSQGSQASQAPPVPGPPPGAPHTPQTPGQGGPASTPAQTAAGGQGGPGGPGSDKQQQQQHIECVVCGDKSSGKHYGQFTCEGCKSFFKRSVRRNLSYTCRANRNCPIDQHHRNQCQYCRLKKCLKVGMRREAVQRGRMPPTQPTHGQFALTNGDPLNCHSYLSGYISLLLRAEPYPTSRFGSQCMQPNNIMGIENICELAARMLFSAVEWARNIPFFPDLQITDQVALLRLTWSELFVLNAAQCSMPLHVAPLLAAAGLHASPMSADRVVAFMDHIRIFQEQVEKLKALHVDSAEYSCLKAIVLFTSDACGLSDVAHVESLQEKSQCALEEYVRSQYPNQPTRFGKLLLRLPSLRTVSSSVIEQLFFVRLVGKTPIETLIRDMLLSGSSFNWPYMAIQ
Jurkat NFkB inh = inhibitors of the PMA/ionomycin-induced NF-kB reporter in Jurkat cells | PMA/ionomycin-induced NF-kB luciferase reporter, luminescence | inhibition, % at 4 µM | 330,000 compounds, 0.53% hits; in the data active = inhibition above about 50%
697 NFkB inh = inhibitors of the PMA/ionomycin-induced NF-kB reporter in 697 B cells | 697 B-cell NF-kB luciferase reporter, 16 h | 330,000 compounds, 0.33% hits | inhibition, % at 4 µM | AID 435022; in the data active = inhibition above about 35%
An asterisk follows results filed as active; . = not tested or not shown. Only some compounds are listed: those with a hit (about 2.6% of all), similar ones and a draw of the others.

SMILES | H9c2 protect | TAG inh | Gli-Sufu block | COUP-TFII inh | Jurkat NFkB inh | 697 NFkB inh
COc1ccc(OC)c(/C=N/NC(=O)c2cc3c(OC)cc(OC)cc3[nH]2)c1 | 51* | 1 | 5 | 8 | -10 | -8
Cc1cccc(NC(=O)CCC(=O)N/N=C/c2ccc(O)cc2O)c1 | 69* | . | -14 | -51 | 12 | 8
O=C(N/N=C/c1ccccn1)c1cccc([N+](=O)[O-])c1 | 61* | 10 | 1 | -7 | 15 | -2
COCCn1nnnc1CN(CCc1ccccc1)Cc1cc2cc(OC)ccc2[nH]c1=O | 64* | . | 1 | -9 | 1 | 23
Cc1c(Nc2ccc3nonc3c2[N+](=O)[O-])c(=O)n(-c2ccccc2)n1C | 5 | -14 | -4 | 0 | 5 | 1
CCCc1nc2c(C)cc(Br)cn2c1Cc1ccccc1OC | . | . | . | -9 | . | .
COc1ccc2nc(C)cc(Nc3ccccc3OC)c2c1 | -12 | 23 | . | -6 | . | .
CN(C)CCNc1ccc(CO)c2sc3ccc(O)cc3c(=O)c12 | 14 | 112 | 77* | -85 | . | .
CC(C)(C)OC(=O)N1CCC(NC(=O)c2nc[nH]c2C(=O)NCC(=O)OCc2ccccc2)CC1 | 72* | 8 | -9 | 5 | 9 | 10
O=C(NCc1ccccc1Cl)c1ccc(Cn2cc(C(F)(F)F)ccc2=O)cc1 | 9 | . | 2 | 17 | 12 | 4
COc1cc(-c2nnc(-c3cc(-c4ccccc4)nc4ccccc34)o2)cc(OC)c1OC | 56* | 27 | 15 | -5 | . | .
Cc1ccc(CN2CCCCC(NC(=O)c3cccc(F)c3)C2=O)cc1 (stereo not drawn) | . | . | . | -46 | . | .
OCCN1CCN(Cc2cc(Cl)c3cccnc3c2O)CC1 | 24 | . | -3 | 23 | -2 | -11
COc1ccc(Br)cc1/C=N/NC(=O)CNC(=O)/C=C/c1ccccc1 | 64* | 33 | 8 | 5 | -11 | -38
O=C(Nc1ccc(S(=O)(=O)N2CCOCC2)cc1)c1ccc(Cl)cc1 | -23 | 2 | 9 | 2 | 12 | -5
Cc1cc(=O)oc2cc(OCC(=O)N3CCN(C(=O)C4COc5ccccc5O4)CC3)ccc12 (stereo not drawn) | 20 | . | 1 | 5 | -10 | -21
O=CN/N=C/c1c(O)ccc2ccccc12 | 30 | 44 | -2 | -10 | 18 | 6
COc1cccc(C(c2nnnn2Cc2ccccc2)N2CCN(C3CCCC3)CC2)c1OC (stereo not drawn) | 95* | 11 | 5 | 7 | 23 | -1
CC1CCCC(C)N1C(=O)CSc1nc2ccccc2c(=O)[nH]1 (stereo not drawn) | 70* | -1 | -31 | -27 | -21 | 10
COc1ccc2nc3cc(Cl)ccc3c(Nc3cc(CN4CCCC4)c(O)c(CN4CCCC4)c3)c2n1 | 50* | 114 | . | 5 | 21 | -16
O=C(COc1ccc(/C=N/NC(=O)c2cccnc2)cc1)Nc1ccccc1 | 19 | 15 | 2 | -9 | -31 | 9
CC(C)(C)c1ccc(C(=O)NCCC(=O)Nc2cc(Cl)ccc2N2CCOCC2)cc1 | -7 | 57* | 8 | 9 | -6 | -11
COc1ccc(-n2cc(-c3ccccc3)c3c(N4CCOCC4)ncnc32)cc1 | 58* | -5 | 15 | 6 | 39 | 22
COc1ccc(O)c(/C=N/NC(=O)c2c(C)nnn2-c2nonc2N)c1 | 55* | -12 | 27 | 2 | 17 | 3
Cc1cc(-c2ccccc2)nc(N/N=C/c2ccccc2)n1 | -11 | . | 16 | -30 | -33 | -15
SMILES | H9c2 protect | TAG inh | Gli-Sufu block | COUP-TFII inh | Jurkat NFkB inh | 697 NFkB inh
O=C(Nc1ncccc1O)c1ccc(NS(=O)(=O)c2ccc3[nH]c(=O)[nH]c3c2)cc1 | 1 | -6 | 26 | -3 | 7 | -33
NC1=[N+](Cc2ccccc2)C[C@H]2C(=C3CCCC[C@H]3n3c(=O)n(-c4ccccc4)c(=O)n32)N1 | . | . | . | -4 | . | .
CNc1cc(C)nc(-n2nc(C)cc2C)n1 | 4 | . | -13 | -1 | 4 | -1
COc1cccc(/C=N/Nc2nc3ccccc3[nH]2)c1OC | 0 | 3 | -46 | -21 | -124 | -116
COc1cccc(/C=N/Nc2nc(Nc3ccccc3)nc(-n3nc(C)cc3C)n2)c1O | 74* | 128 | 19 | 16 | -7 | 9
CCOC(=O)c1c2c3c(c(Cl)ccc3[nH]c1=O)C(=O)c1ccccc1-2 | 60* | . | 11 | 16 | 4 | -10
COc1ccc(NC(=O)c2cc3c(-c4ccc(OC)c(OC)c4)nn(C)c3s2)cc1OC | 62* | 79* | 6 | -22 | -6 | 17
